Records with an inconclusive call do not appear. Active and inactive are the calls of the source. Calls come from the whole dose curve; as a rule, active = well fitted inhibition curve with a large enough effect; inconclusive = small, poorly fitted or top-dose-only effect; inactive = flat fitted curve, though single readings scatter.
Tests used:
HaCat [1] = assay: Cytotoxic Profiling of Annotated Libraries Using Quantitative High-Throughput Screening (AID 1296008); conditions: Five cell lines viability, CellTiter-Glo ATP luminescence, 48-72 h; max response: hits give low values; note: potency is the fitted concentration of half-maximal effect; for max response: % is set by controls: 0 for no effect and ±100 for the full control effect
How it was run: (§1)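 Cytotoxicity was measured as CellTiter-Glo ATP luminescence, read after 10 min at room temperature. Compound treatment of the cells lasted 48 or 72 hr at 37 degrees Celsius in a qHTS format.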

KB-3-1 = assay: as above; conditions: Five cell lines viability, CellTiter-Glo ATP luminescence, 48-72 h; max response: hits give low values
How it was run: as §1

NIH3T3 = assay: as above; conditions: Five cell lines viability, CellTiter-Glo ATP luminescence, 48-72 h; max response: hits give low values
How it was run: as §1

HACAT [2] = assay: qHTS assay to identify novel small-molecules to repurpose for Merkel cell carcinoma treatment (AID 1296009); conditions: MCC and control cell lines, CellTiter-Glo viability, 72 h; at 44.8 µM (top of the series) unless noted
How it was run: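 After compound transfer in DMSO, plates were kept 72 hr at 37 degree celsius. Luminescent ATP signal from CellTiter-Glo served as viability measure, normalized against DMSO and no-cell controls.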
Note: nearly all actives have a fitted effect of over 60% in size.

COC(=O)c1sccc1S(=O)(=O)Nc1ccc(Nc2ccccc2)cc1OC
inactive: outcome (HaCat [1]) | max response (KB-3-1) -21.5% | max response (NIH3T3) 1.31% | outcome (HACAT [2])

COc1cc(N2CCOCC2)ccc1NC(=O)c1csc(-c2cccnc2)n1
inactive: max response (HaCat [1]) -49.6% | max response (KB-3-1) 1.64%
active: Potency (NIH3T3) 10.3 µM

Cc1ccc(-c2cn3c4c(sc3n2)CCCC4)cc1
inactive: outcome (HaCat [1]) | max response (KB-3-1) -4.88% | max response (NIH3T3) -12.5% | outcome (HACAT [2])

CC(=O)OC1CC2(C)C(CCC(C)C23Cc2c(O)cc(CO)c(C=O)c2O3)C(C)(C)C1O (configuration not stated)
inactive: outcome (HaCat [1]) | max response (KB-3-1) 1.75% | max response (NIH3T3) 1.46% | outcome (HACAT [2]) inactive [at 17.4 µM]

C=C1C(=O)OC2CC3(C)C(O)C(=O)C=C(C)C3CC12 (configuration not stated)
inactive: max response (HaCat [1]) 0.297% | outcome (KB-3-1) | max response (NIH3T3) -22.8%

Cc1nc(C#Cc2ccnc(Cl)c2)c(C)n1-c1ccc(OC(F)(F)F)cc1
inactive: outcome (HaCat [1]) | max response (KB-3-1) -15.3% | max response (NIH3T3) -27.8% | outcome (HACAT [2])

C=C1CC[C@@H]2[C@](C)(CO)[C@H](O)CC[C@@]2(C)[C@@H]1C/C=C1/C(=O)OCC1OC(=O)/C(=C/CO)C(O)C[C@@H]1C(=C)CC[C@@H]2[C@](C)(CO)[C@H](O)CC[C@]21C (some centres not stated)
inactive: outcome (HaCat [1]) | outcome (KB-3-1) | outcome (HACAT [2]) inactive [at 17.4 µM]

CC(=O)Nc1cccc(-c2csc(Nc3cc(C)ccn3)n2)c1
inactive: max response (HaCat [1]) -25.9% | max response (KB-3-1) -18.5% | max response (NIH3T3) -21%

Cc1ccnc(NC(=O)C(C)c2cccc(C(=O)c3ccccc3)c2)c1 (configuration not stated)
inactive: outcome (HaCat [1]) | max response (KB-3-1) -17.5% | max response (NIH3T3) -5.36% | outcome (HACAT [2])

Reference: PubChem BioAssay (NCATS)
